Test results: the supplement of paper PMC8728848
Many of the other results were omitted from the sample, so the strongest signals are more common in it than they were.

Assays:
Assay in all cases: glycan array binding signal (z-score within array); higher = stronger binding
Details in all cases: glycan notation: IUPAC condensed, linker removed
Fuc(a1-2)[Gal(a1-3)]Gal = molecular target: Fuc(a1-2)[Gal(a1-3)]Gal
In short: (§1)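 Negative Z-scores can be read as non-binding. The Z-score is calculated within each array and then averaged across arrays of one protein sequence at different concentrations or buffers and across linkers. Arrays, 3228 in all, were curated from the Consortium for Functional Glycomics database and kept only where the protein sequence was available.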

[1] = molecular target: Fuc(a1-2)[Gal(a1-3)]Gal(b1-4)Glc
In short: as §1

[2] = molecular target: Fuc(a1-2)[Gal(a1-4)]Gal(b1-4)GlcNAc
In short: as §1

[3] = molecular target: Fuc(a1-2)[GalNAc(a1-4)]Gal(b1-4)GlcNAc
In short: as §1

Fuc(a1-4)GlcNAc = molecular target: Fuc(a1-4)GlcNAc
In short: as §1

Gal(a1-3)Gal = molecular target: Gal(a1-3)Gal
In short: as §1

[4] = molecular target: Gal(b1-3)GlcNAc(b1-3)Gal(b1-3)GlcNAc
In short: as §1

Gal3S(b1-4)GlcNAc6S = molecular target: Gal3S(b1-4)GlcNAc6S
In short: as §1

GalNAc(a1-3)Gal = molecular target: GalNAc(a1-3)Gal
In short: as §1

GlcA(b1-3)GlcNAc = molecular target: GlcA(b1-3)GlcNAc
In short: as §1

[5] = molecular target: GlcNAc(a1-3)Gal(b1-4)GlcNAc
In short: as §1

[6] = molecular target: GlcNAc(a1-6)Gal(b1-4)GlcNAc
In short: as §1

GlcNAc(b1-3)Gal(b1-4)Glc = molecular target: GlcNAc(b1-3)Gal(b1-4)Glc
In short: as §1

Neu5Ac(a2-6)GalNAc = molecular target: Neu5Ac(a2-6)GalNAc
In short: as §1

[7] = molecular target: Neu5Ac(a2-8)Neu5Ac(a2-3)[GalNAc(b1-4)]Gal(b1-4)Glc
In short: as §1

Neu5Gc(a2-3)Gal(b1-4)Glc = molecular target: Neu5Gc(a2-3)Gal(b1-4)Glc
In short: as §1

[8] = molecular target: Neu5Gc(a2-3)Gal(b1-4)GlcNAc
In short: as §1

Neu5Gc(a2-6)GalNAc = molecular target: Neu5Gc(a2-6)GalNAc
In short: as §1

[9] = molecular target: Fuc(a1-2)Gal6S(b1-4)GlcNAc
In short: as §1

[10] = molecular target: Fuc(a1-2)[Gal(a1-3)]Gal(b1-4)GlcNAc(b1-2)Man(a1-3)[Fuc(a1-2)[Gal(a1-3)]Gal(b1-4)GlcNAc(b1-2)Man(a1-6)]Man(b1-4)GlcNAc(b1-4)GlcNAc
In short: as §1

[11] = molecular target: Fuc(a1-2)[GalNAc(a1-3)]Gal(b1-4)Glc
In short: as §1

[12] = molecular target: Fuc(a1-3)[Gal(b1-4)]GlcNAc(b1-4)Gal(b1-4)[Fuc(a1-3)]GlcNAc
In short: as §1

[13] = molecular target: Gal(a1-3)Gal(b1-3)GlcNAc(b1-2)Man(a1-3)[Gal(a1-3)Gal(b1-3)GlcNAc(b1-2)Man(a1-6)]Man(b1-4)GlcNAc(b1-4)GlcNAc
In short: as §1

Gal(b1-3)Gal = molecular target: Gal(b1-3)Gal
In short: as §1

[14] = molecular target: Gal(b1-3)Gal(b1-4)GlcNAc(b1-2)Man(a1-3)[Gal(b1-3)Gal(b1-4)GlcNAc(b1-2)Man(a1-6)]Man(b1-4)GlcNAc(b1-4)GlcNAc
In short: as §1

[15] = molecular target: Gal(b1-3)[Fuc(a1-4)]GlcNAc(b1-2)Man(a1-3)[Gal(b1-3)[Fuc(a1-4)]GlcNAc(b1-2)Man(a1-6)]Man(b1-4)GlcNAc(b1-4)GlcNAc
In short: as §1

[16] = molecular target: Gal(b1-4)GalNAc(a1-3)[Fuc(a1-2)]Gal(b1-4)GlcNAc
In short: as §1

[17] = molecular target: Gal(b1-4)GlcNAc(b1-2)Man(a1-3)Man(b1-4)GlcNAc(b1-4)GlcNAc
In short: as §1

Gal3S(b1-3)GalNAc = molecular target: Gal3S(b1-3)GalNAc
In short: as §1

Gal3S6S(b1-4)GlcNAc = molecular target: Gal3S6S(b1-4)GlcNAc
In short: as §1

Gal3S6S(b1-4)GlcNAc6S = molecular target: Gal3S6S(b1-4)GlcNAc6S
In short: as §1

[18] = molecular target: GlcNAc(b1-2)Gal(b1-3)GalNAc
In short: as §1

[19] = molecular target: GlcNAc(b1-2)Man(a1-3)[GlcNAc(b1-2)Man(a1-6)]Man(b1-4)GlcNAc(b1-4)GlcNAc
In short: as §1

[20] = molecular target: GlcNAc(b1-2)Man(a1-3)[GlcNAc(b1-2)Man(a1-6)]Man(b1-4)GlcNAc(b1-4)[Fuc(a1-6)]GlcNAc
In short: as §1

[21] = molecular target: GlcNAc(b1-3)Gal(b1-3)GalNAc
In short: as §1

[22] = molecular target: GlcNAc(b1-3)[GlcNAc(b1-4)][GlcNAc(b1-6)]GlcNAc
In short: as §1

[23] = molecular target: GlcNAc(b1-3)[GlcNAc(b1-6)]Gal(b1-4)GlcNAc
In short: as §1

GlcNAc(b1-6)GalNAc = molecular target: GlcNAc(b1-6)GalNAc
In short: as §1

Kdn(a2-3)Gal(b1-3)GalNAc = molecular target: Kdn(a2-3)Gal(b1-3)GalNAc
In short: as §1

[24] = molecular target: Neu5Ac(a2-3)Gal(b1-3)GalNAc(b1-3)Gal(a1-4)Gal(b1-4)Glc
In short: as §1

[25] = molecular target: Neu5Ac(a2-3)Gal(b1-3)[Fuc(a1-4)]GlcNAc
In short: as §1

[26] = molecular target: Neu5Ac(a2-3)Gal(b1-4)GlcNAc6S
In short: as §1

[27] = molecular target: Neu5Ac(a2-3)Gal(b1-4)[Fuc(a1-3)]GlcNAc(b1-3)GalNAc
In short: as §1

[28] = molecular target: Neu5Ac(a2-3)Gal(b1-4)[Fuc(a1-3)]GlcNAc(b1-6)[Neu5Ac(a2-3)Gal(b1-3)]GalNAc
In short: as §1

[29] = molecular target: Neu5Ac(a2-6)Gal(b1-4)GlcNAc(b1-3)Gal(b1-4)GlcNAc
In short: as §1

[30] = molecular target: Neu5Ac(a2-6)GlcNAc(b1-4)GlcNAc(b1-4)GlcNAc
In short: as §1

Neu5Ac(a2-8)Neu5Ac = molecular target: Neu5Ac(a2-8)Neu5Ac
In short: as §1

[31] = molecular target: Neu5Gc(a2-3)Gal(b1-3)[Fuc(a1-4)]GlcNAc
In short: as §1

B1: SLR2P2A3 (Tachypleus tridentatus), TAL2_TACTR (protein)
chain: MEKGTPPTHDSDNWMGRAKKIGNGGWNQFQFLFFDPNGYLYAVSKDKLYKASPPQSDTDNWIARATEIGSGGWSGSKFLFFHPNGYLYAVHGQRLYKALPPVSNQD
With B1 as the binder, how does the “glycan array binding signal (z-score)” value (Fuc(a1-2)[Gal(a1-3)]Gal) read?
Its value is -0.054.

What about the “glycan array binding signal (z-score)” value [1] of the same binder?
Its value is -0.191.

And the “glycan array binding signal (z-score)” value [2]?
Its value is -0.148.

And the “glycan array binding signal (z-score)” value [3]?
The value was 7.28.

What about the “glycan array binding signal (z-score)” value (Fuc(a1-4)GlcNAc) of the same binder?
Its value is -0.416.

What about the “glycan array binding signal (z-score)” value (Gal(a1-3)Gal) of the same binder?
Its value is -0.317.

What about the “glycan array binding signal (z-score)” value [4] of the same binder?
Its value is -0.344.

What about the “glycan array binding signal (z-score)” value (Gal3S(b1-4)GlcNAc6S) of the same binder?
Its value is -0.09.

And the “glycan array binding signal (z-score)” value (GalNAc(a1-3)Gal)?
The value was 6.13.

What about the “glycan array binding signal (z-score)” value (GlcA(b1-3)GlcNAc) of the same binder?
Its value is 0.168.

What about the “glycan array binding signal (z-score)” value [5] of the same binder?
Its value is 5.44.

And the “glycan array binding signal (z-score)” value [6]?
Its value is 6.84.

What about the “glycan array binding signal (z-score)” value (GlcNAc(b1-3)Gal(b1-4)Glc) of the same binder?
The value was 5.09.

And the “glycan array binding signal (z-score)” value (Neu5Ac(a2-6)GalNAc)?
Its value is -0.16.

What about the “glycan array binding signal (z-score)” value [7] of the same binder?
Its value is -0.279.

What about the “glycan array binding signal (z-score)” value (Neu5Gc(a2-3)Gal(b1-4)Glc) of the same binder?
Its value is -0.253.

And the “glycan array binding signal (z-score)” value [8]?
The value was -0.059.

And the “glycan array binding signal (z-score)” value (Neu5Gc(a2-6)GalNAc)?
The value was -0.125.

B2: CREG (Mus musculus), O88668 (protein)
chain: MAARAPELARSLLAALLAPALVALLVSPASGRGGRDHGDWDVDRRLPPLPPREDGPRVARFVTHVSDWGSLATISTIKEVRGWPFADIISISDGPPGEGTGEPYMYLSPLQQAVSDLQENPEATLTMSLAQTVYCRNHGFDPQSPLCVHIMMSGTVTKVNKTEEDYARDSLFVRHPEMKHWPSSHNWFFAKLKISRIWVLDYFGGPKVVTPEEYFNVTLQ
How did the “glycan array binding signal (z-score)” value [9] turn out when B2 was run?
The value was -0.138.

And the “glycan array binding signal (z-score)” value [10]?
The value was 2.76.

And the “glycan array binding signal (z-score)” value [11]?
Its value is 0.375.

What about the “glycan array binding signal (z-score)” value [12] of the same binder?
The value was 2.95.

What about the “glycan array binding signal (z-score)” value [13] of the same binder?
The value was 3.49.

What about the “glycan array binding signal (z-score)” value (Gal(b1-3)Gal) of the same binder?
The value was 0.033.

What about the “glycan array binding signal (z-score)” value [14] of the same binder?
Its value is 0.416.

What about the “glycan array binding signal (z-score)” value [15] of the same binder?
The value was 6.79.

What about the “glycan array binding signal (z-score)” value [16] of the same binder?
The value was 0.494.

What about the “glycan array binding signal (z-score)” value [17] of the same binder?
The value was -0.442.

What about the “glycan array binding signal (z-score)” value (Gal3S(b1-3)GalNAc) of the same binder?
The value was 0.036.

What about the “glycan array binding signal (z-score)” value (Gal3S(b1-4)GlcNAc6S) of the same binder?
The value was 0.604.

What about the “glycan array binding signal (z-score)” value (Gal3S6S(b1-4)GlcNAc) of the same binder?
The value was 1.52.

What about the “glycan array binding signal (z-score)” value (Gal3S6S(b1-4)GlcNAc6S) of the same binder?
The value was 2.03.

And the “glycan array binding signal (z-score)” value [18]?
The value was -0.651.

And the “glycan array binding signal (z-score)” value [19]?
Its value is 0.15.

And the “glycan array binding signal (z-score)” value [20]?
The value was 3.8.

What about the “glycan array binding signal (z-score)” value [21] of the same binder?
Its value is 3.22.

What about the “glycan array binding signal (z-score)” value [22] of the same binder?
The value was 2.23.

And the “glycan array binding signal (z-score)” value [23]?
Its value is -0.627.

What about the “glycan array binding signal (z-score)” value (GlcNAc(b1-6)GalNAc) of the same binder?
The value was -0.035.

And the “glycan array binding signal (z-score)” value (Kdn(a2-3)Gal(b1-3)GalNAc)?
Its value is 0.66.

What about the “glycan array binding signal (z-score)” value [24] of the same binder?
Its value is -0.096.

What about the “glycan array binding signal (z-score)” value [25] of the same binder?
The value was -0.737.

What about the “glycan array binding signal (z-score)” value [26] of the same binder?
The value was 1.38.

And the “glycan array binding signal (z-score)” value [27]?
The value was 3.4.

What about the “glycan array binding signal (z-score)” value [28] of the same binder?
The value was 4.66.

And the “glycan array binding signal (z-score)” value [29]?
Its value is 0.227.

And the “glycan array binding signal (z-score)” value [30]?
Its value is 0.386.

What about the “glycan array binding signal (z-score)” value (Neu5Ac(a2-8)Neu5Ac) of the same binder?
Its value is -0.211.

And the “glycan array binding signal (z-score)” value [31]?
The value was -0.132.
